Test results from PubChem BioAssay (NCATS).
Records with an inconclusive call do not appear. Active and inactive are the calls of the source. Calls come from the whole dose curve; as a rule, active = well fitted curve in the direction sought with a large enough effect; inconclusive = small, poorly fitted or top-dose-only effect, or another doubt; inactive = no such curve, though single readings can be large; an effect the other way counts as inactive or inconclusive.

Test system: not listed separately
Assay: qHTS for Inhibitors of the vitamin D receptor (VDR): Hit Validation using a Texas Red Assay (AID 602201); for activity, negative = inhibition: % is set by controls: 0 for no effect and ±100 for the full control effect
Conditions: VDR coregulator binding, Texas Red fluorescence polarization; series mostly up to 57.1 µM; activity, negative = inhibition: at the top concentration
Method in brief: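 Fluorescence polarization with 1.5 uM VDR-LBD, LG19078 and 7 nM Texas Red (final). After 2 hours at ambient temperature, read at Ex 595 nm/Em 615 nm.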
Potency is the fitted concentration of half-maximal effect.

Compound | Potency | activity, negative = inhibition
COc1cccc(C2CC3C(=O)C=CC2N3Cc2ccccc2)c1 (configuration not stated) | 28.2 µM (active) | –
O=C(O)CCC(=O)NCCC1=c2ccccc2=N/C1=C\c1c(O)n(Cc2ccc(F)cc2)c(=S)[nH]c1=O | – | -3.97% (inactive)
O=C1NC(=O)C(=Cc2ccc(-c3ccc(S(=O)(=O)N4CCOCC4)cc3)o2)C(=O)N1 | – | -19.4% (inactive)
O=c1oc2ccccc2c(O)c1[C@H]1c2ccc(O)cc2Oc2c1c(=O)oc1ccccc21 | – | 33.6% (inactive)
CCOC(=O)c1c(NS(=O)(=O)c2ccccc2)n(CCCOC)c2nc3ccccc3nc12 | 3.55 µM (active) | –

Biological target: Luciferin 4-monooxygenase (Photinus pyralis) (UniProt P08659)
Sequence (P08659 whole entry, looked up): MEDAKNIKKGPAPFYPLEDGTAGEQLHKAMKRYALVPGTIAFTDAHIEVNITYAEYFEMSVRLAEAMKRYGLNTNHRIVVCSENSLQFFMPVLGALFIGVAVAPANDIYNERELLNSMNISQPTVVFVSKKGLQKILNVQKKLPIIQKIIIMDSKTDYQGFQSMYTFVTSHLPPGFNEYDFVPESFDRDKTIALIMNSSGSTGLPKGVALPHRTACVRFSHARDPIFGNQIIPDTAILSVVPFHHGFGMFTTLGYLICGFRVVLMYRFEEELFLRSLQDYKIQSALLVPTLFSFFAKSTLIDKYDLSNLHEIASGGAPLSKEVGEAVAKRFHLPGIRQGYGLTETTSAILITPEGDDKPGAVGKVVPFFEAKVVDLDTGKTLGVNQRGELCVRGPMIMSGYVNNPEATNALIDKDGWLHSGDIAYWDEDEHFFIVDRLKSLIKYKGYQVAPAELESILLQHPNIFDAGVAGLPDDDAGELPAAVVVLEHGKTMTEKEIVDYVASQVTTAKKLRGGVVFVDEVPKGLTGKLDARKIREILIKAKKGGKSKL
Assay: Biochemical firefly luciferase enzyme assay for NPC (AID 624030); note: nearly all actives have a fitted effect of over 70% in size;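 for activity change, negative = inhibition: purified P. pyralis luciferase at 10 nM with luciferin and ATP substrate; 0% = DMSO and -100% = full luciferase inhibition by PTC124 control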
Conditions: purified P. pyralis luciferase, luminescence, 5 min; series mostly up to 58.6 µM; activity change, negative = inhibition: at the top concentration
Method in brief: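 Purified P. pyralis luciferase at 10 nM in 50 mM Tris Acetate (final), luminescence read within 5 minutes of enzyme addition to compounds. Activity normalised to PTC124 versus DMSO; concentration-response curves classed by r2, magnitude and activity.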

Compound | activity change, negative = inhibition | Potency
C=C/C=C/CC1=C(C)[C@@H](OC(=O)[C@@H]2[C@@H](/C=C(\C)C(=O)OC)C2(C)C)CC1=O (tested in a mixture with another compound) | -6.8% (inactive) | –
CCON=C(CC)C1=C(O)CC(c2c(C)cc(C)cc2C)CC1=O (configuration not stated) | -5.34% [at 123 µM] (inactive) | –
C[C@]12CCC3[C@@H](CCC4=CC(=O)CC[C@@]43C)C1CCC2OC(=O)CCc1ccccc1 (some centres not stated) | -2.57% [at 123 µM] (inactive) | –
CCC(=O)O[C@@](Cc1ccccc1)(c1ccccc1)[C@H](C)CN(C)C | 5.92% [at 123 µM] (inactive) | –
O=C1[O][Sb-]23[O]C(=O)C([O]2)C2[O][Sb-]4([O]C(=O)C([O]4)C1[O]3)[O]C2=O | -5.84% (inactive) | –
C=CCC1(C(C)CCC)C(=O)NC(=O)NC1=O (configuration not stated) | 1.62% [at 123 µM] (inactive) | –
C[C@]12CCC3C(CCC4=CC(=O)CC[C@@H]43)C1CCC2O (some centres not stated) | 0.957% (inactive) | –
CC12CCC(=O)CC1CCC1C2CCC2(C)C1CCC2(C)O (configuration not stated) | -1.77% (inactive) | –
C[C@H]1[C@@H]2Cc3ccc(O)cc3[C@]1(C)CCN2CCc1ccccc1 | 3.58% [at 123 µM] (inactive) | –
CC(=O)[C@@]1(O)CC[C@@H]2[C@@H]3CCC4=CC(=O)CC[C@]4(C)[C@]3(F)[C@@H](O)C[C@@]21C | -3.27% (inactive) | –
CN1CC[C@]23c4c5ccc(O)c4OC2C(O)CCC3[C@H]1C5 (some centres not stated) | -0.535% [at 123 µM] (inactive) | –
ClC[C@H]1CO1 (tested in a mixture with another compound) | -0.162% (inactive) | –
CC1[C@H]2Cc3ccc(O)cc3[C@]1(C)CCN2CCc1ccccc1 (some centres not stated) | 7.17% [at 123 µM] (inactive) | –
C#C[C@]1(OC(=O)CCCCCC)CC[C@H]2C3CCC4=CC(=O)CC[C@@H]4[C@H]3CC[C@@]21C (some centres not stated) | -3.44% (inactive) | –
COc1ccc2c3c1OC1C(O)C=CC4[C@@H](C2)N(C)CC[C@]314 (some centres not stated) | -3.07% [at 123 µM] (inactive) | –
CCNC(C)Cc1ccc2c(c1)OCO2 (configuration not stated) | 2.81% [at 123 µM] (inactive) | –

Compound | activity change, negative = inhibition | Potency
CC(C)=CCN1CC[C@@]2(C)c3cc(O)ccc3C[C@@H]1C2C (some centres not stated) | -2.43% [at 123 µM] (inactive) | –
O=C1OC(c2cc(I)c(O)c(I)c2)(c2cc(I)c(O)c(I)c2)c2ccccc21 | – | 32.2 µM (active)
CN1[C@@H]2CC[C@H]1CC(OC(=O)C(CO)c1ccccc1)C2 (some centres not stated) | 0.913% (inactive) | –
CC(C)=CCN1CC[C@@]2(C)c3cc(O)ccc3C[C@H]1[C@@H]2C | 0.692% [at 123 µM] (inactive) | –
CC(N)C(=O)c1ccccc1 (configuration not stated) | -14.4% [at 123 µM] (inactive) | –
CC(C)[C@@]1(NC(=O)[C@H]2C[C@H]3c4cccc5[nH]cc(c45)C[C@@H]3N(C)C2)O[C@]2(O)[C@H]3CCCN3C(=O)CN2C1=O (tested in a mixture with another compound) | -1.72% (inactive) | –
COc1ccc2c3c1OC1C(O)C=CC4[C@@H](C2)NCC[C@]314 (some centres not stated) | -0.56% [at 123 µM] (inactive) | –
CN[C@H]1C[C@@H](N)[C@H](O)[C@@H](O[C@@H]2O[C@H](CO)[C@H](O)[C@@H]3O[C@]4(O[C@@H]23)O[C@H]([C@@H](N)CO)[C@H](O)[C@@H](O)[C@H]4O)[C@@H]1O | 5.77% (inactive) | –
Cc1c(N)nc([C@@H](CC(N)=O)NC[C@H](N)C(N)=O)nc1C(=O)N[C@H](C(=O)N[C@H](C)[C@H](O)[C@H](C)C(=O)N[C@@H](C(=O)NCCc1nc(-c2nc(C(=O)NCCC[S+](C)C)cs2)cs1)[C@H](C)O)[C@H](O[C@@H]1O[C@@H](CO)[C@@H](O)[C@H](O)[C@@H]1O[C@H]1O[C@H](CO)[C@H](O)[C@H](OC(N)=O)[C@@H]1O)c1cnc[nH]1 | -2.86% (inactive) | –
O=[N+]([O-])NC1=NCCN1Cc1ccc(Cl)nc1 | -3.5% (inactive) | –
C[C@H]1[C@@H]2Cc3ccc(O)cc3[C@]1(C)CCN2C | 3.11% [at 288 µM] (inactive) | –
CCC(N)CCc1c[nH]c2ccccc12 (configuration not stated) | 2.21% [at 123 µM] (inactive) | –
COc1cc(CCN)c(OC)cc1Br | -0.0378% [at 123 µM] (inactive) | –
CCC1CC2CC3c4[nH]c5ccc(OC)cc5c4CCN(C2)C13 (configuration not stated) | 3.73% [at 123 µM] (inactive) | –
CC(C)CC1C(=O)N2CCCC2C2(O)OC(NC(=O)C3CC4c5cccc6[nH]cc(c56)CC4N(C)C3)(C(C)C)C(=O)N12 (configuration not stated) | -1.5% (inactive) | –
CN1CC[C@]23c4c5ccc(O)c4OC2C(O)C=CC3[C@H]1C5 (some centres not stated) | -4.14% [at 123 µM] (inactive) | –
